# KB-V1 cytotox = KB-V1 MDR subline cytotoxicity. AID 1347076. hit rate 3.4% among 400,000. KB-V1 MDR cells viability, CellTiter-Glo, 72 h. Potency, µM (doses to about 46.1 µM), usual class: cytotoxic; note: % is set by controls: 0 for no effect and ±100 for the full control effect; nearly all actives have a fitted effect of over 60% in size
#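 Potencies derive from concentration-effect curves fitted to normalized luminescence (CellTiter-Glo) of KB-V1 cells treated for 72 h at 37 degrees C in phenol-red-free DMEM containing 10% FBS.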
# KB-3-1 cytotox = kills parental KB-3-1 adenocarcinoma cells; Potency, µM (series often up to 46.1 µM), usual class: cytotoxic; hit rate 1.4% among 400,000; AID 1347075; KB-3-1 viability, CellTiter-Glo ATP luminescence, 72 h; note: % is set by controls: 0 for no effect and ±100 for the full control effect; nearly all actives have a fitted effect of over 60% in size
#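 Cytotoxicity in the drug-sensitive parental line KB-3-1 was scored as loss of CellTiter-Glo luminescence following 72 h incubation with compound. Values come from curve fitting of normalized concentration-response data.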
# MCF10A rerep = inducers of DNA re-replication in MCF 10A breast cells. Potency, µM (doses to about 46.1 µM), for the others: at the top dose activity, positive = re-replication, most hits filed as activators. hit rate 2.9% among 350,000. AID 624296. MCF 10A DNA re-replication, Hoechst nuclear intensity, 48 h; note: % of control where 0% means no effect; nearly all actives have a fitted effect of over 50% in size
# HT1080NT lethal = kills 2HG-producing HT-1080-NT fibrosarcoma cells; HT-1080-NT fibrosarcoma viability, CellTiter-Glo ATP luminescence, 48 h; Potency, µM (titrated, usually from 46.1 µM), inactives show top-dose activity, negative = less viability, most hits filed as cytotoxic; hit rate 1.6% among 360,000;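 note: NT is the 2HG producing partner of a matched IDH1 knockdown line; 0% = DMSO-treated cells and -100% = media-only wells without cells; nearly all actives have a fitted effect of over 55% in size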
#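 Viability of the 2HG-overproducing fibrosarcoma line after 48 hours of compound exposure at 37 degrees C was determined by luminescence with CellTiter-Glo, and concentration-effect curves were then fitted and categorized.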
# HT1080 IDH1KD tx = toxicity to HT-1080 IDH1 knockdown cells (counter line) | HT-1080 IDH1 knockdown viability, ATP luminescence, 48 h | Potency, µM (series often up to 46.1 µM), for the others: at the top dose activity, negative = toxicity, hits mostly cytotoxic | hit rate 2% among 360,000 | AID 686971;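 note: 0% = DMSO wells and -100% = cell-free medium wells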
#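 Viability of IDH1-knockdown HT-1080 fibrosarcoma cells was assessed by CellTiter-Glo after 48 h at 37 °C with titrated compound; concentration-effect curves were classified by fit quality and response size.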
# SW480 rerep = DNA re-replication induction in SW480 cells; SW480 DNA re-replication, Hoechst DNA content imaging, 48 h; hit rate 1.8% among 340,000; AID 624297; Potency, µM (series often up to 46.1 µM), without a hit: at the top dose re-replication activation, most hits filed as activators; note: % of control where 0% means no effect; nearly all actives have a fitted effect of over 55% in size
#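 First, 250 cells per well were seeded. Next, compound or vehicle (23 nL) was pinned in, plates sat 48 hr at 37 C. Finally Hoechst was added for 40 min before fluorescence scanning.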
# * hit, by the source's call; i = inactive; ? = inconclusive; · = no result shown; [ ] = dose if it differs, or a comment. Shown are actives, neighbours in structure and some others; about 8% of the full set was active somewhere. Calls come from the whole dose curve; as a rule, active = well fitted curve in the direction sought with a large enough effect; inconclusive = small, poorly fitted or top-dose-only effect, or another doubt; inactive = no such curve, though single readings can be large; an effect the other way counts as inactive or inconclusive. Potency is the fitted concentration of half-maximal effect.
SMILES,KB-V1 cytotox,KB-3-1 cytotox,MCF10A rerep,HT1080NT lethal,HT1080 IDH1KD tx,SW480 rerep
Cc1ccccc1N(C)S(=O)(=O)c1nnc(NC(=O)c2ccco2)s1,i,i,-4%,0%,5%,-5%
COc1ccc(NC2=C(Cl)C(=O)N(CCc3ccccc3)C2=O)c(OC)c1,13µM*,i,-2%,0%,-2%,-7%
O=C(Nc1cccc(NC(=O)c2ccco2)c1)c1ccc2c(c1)OCO2,13µM*,i,-26%,-6%,6%,0%
CCN(CC)CCNC(=O)Cc1nn(Cc2ccccc2)c(=O)c2ccccc12,i,i,175%,1%,-9%,2.3µM*
COC(=O)c1sc2ccccc2c1-n1cccc1C(=O)C(=O)Nc1ccc(C)cc1,9.2µM*,?,0%,-6%,-6%[9.24 µM],-2%
COc1cccc(CNC(=O)c2cc3oc4ccccc4c3n2C)c1OC,6.5µM*,?,?,?,?,-3%[9.22 µM]
Cc1ccc2nc(Cl)c3cc(C(=O)NCCCN4CCCC4)sc3c2c1,i,?,?,18µM*,?,?
CC(OC(=O)C1=Cc2ccccc2OC1)C(=O)NC1CCCC1 (stereo unspecified),i,i,-5%,-5%,0%,15%
O=C(CCCCCCCC(=O)NNC(=O)Nc1ccccc1)NNC(=O)Nc1ccccc1,i,i,4%,?,?,0%
CCc1ccc(/C=C2\Oc3cc(OC(=O)N4CCOCC4)ccc3C2=O)cc1,21µM*,?,?,14%,29%,4%
CCOc1ccc(N(CC(=O)NC2CCCCCC2)S(=O)(=O)c2ccccc2)cc1,?,i,12%,0%,10%,-23%
O=C(c1ccco1)N1CCCC(c2nc(-c3ccc(S(=O)(=O)NCc4ccccc4)cc3)no2)C1 (stereo unspecified),i,i,18µM*,?,?,10%
COc1ccc(NC(=O)CSc2nc3ccc(Nc4nc(N5CCOCC5)nc(N5CCOCC5)n4)cc3s2)cc1,i,i,2.1µM*,2%,2%,13%
C=CCN1C(=O)N/C(=C/c2ccccc2OCC(=O)Nc2ccc(F)cc2)C1=O,i,i,23µM*,?,-3%,333%
CN(C)c1cccc2cccc(N(C)C)c12,?,i,-1%,16%,26%,5%
O=C1CC(C(=O)N(CC2CCCO2)C(C(=O)NC2CCCCC2)c2ccncc2)CS1 (stereo unspecified),i,i,8%,2%,-4%,5%
CC(=O)Nc1ccc(NC(=O)C2Cc3c(-c4ccc(Cl)cc4)ccnc3O2)cc1 (stereo unspecified),i,i,·,?,-6%,·
C=C(C(=O)c1ccccc1)C(NC(C)(C)C)c1ccccc1 (stereo unspecified),?,3.7µM*,1.8µM*,6.5µM*,5.8µM*,2.9µM*
COc1ccc(S(=O)(=O)N(CC(=O)Nc2ccc(S(=O)(=O)N3CCOCC3)cc2)c2ccccc2)cc1,5.2µM*,?,7%,-11%,-15%,-2%
O=[N+]([O-])c1cccc(-c2cn3nc(-c4ccccc4)c(-c4ccccc4)nc3n2)c1,i,i,?,9%,2%,5.8µM*
O=C(Nc1ccc(Cl)c(Cl)c1)Nc1ccccc1C(=O)O,15µM*,?,7%,?,?,8%
Cc1nn(Cc2ccccc2Cl)c(C)c1C(=O)NCCN1C(=O)S/C(=C\c2ccccc2)C1=O,?,i,16µM*,?,-19%,-7%
CCOC(=O)c1ccc(S(=O)(=O)N2CC(=O)Nc3ccccc32)cc1,i,i,?,-21%,-20%,15µM*
O=C(CCCN1C(=O)c2ccccc2C1=O)Nc1ccc(Br)cn1,i,i,-3%,-4%,1%,-7%
COc1ccc(C(=O)CSc2nnc(-c3ccco3)c(-c3ccco3)n2)cc1,i,?,4%,-2%,-2%,6.5µM*
SMILES,KB-V1 cytotox,KB-3-1 cytotox,MCF10A rerep,HT1080NT lethal,HT1080 IDH1KD tx,SW480 rerep
C=CCSc1nnc(NC(=O)c2cccc(S(=O)(=O)N(C)c3ccccc3)c2)s1,16µM*,i,?,-7%,-2%,-1%
CCn1c(NC(=O)C2CCCCC2)nc2ccccc21,?,?,12%,-11%,-26%,?
CCOc1ccc(C(O)(c2ccccc2OC)C(CN2CCCC2)c2ccccc2)cc1 (stereo unspecified),i,?,?,-16%,-3%,-39%
COc1cccc(NC(=O)COC(=O)CCC2CCCC2)c1,i,i,-2%,10%,0%,-1%
Cc1ccc2cc(C#N)c(SCC(=O)NNC(=O)Cc3ccccc3)nc2c1,?,i,16%,1%,0%,-1%
O=C1C2C3C=CC(C3)C2C(=O)N1c1ccc(N2CCN(c3ccccn3)CC2)c([N+](=O)[O-])c1 (stereo unspecified),10µM*,i,?,?,-17%,?
CCOc1cc(Cl)c(S(=O)(=O)NCCCN2CCOCC2)cc1Cl,i,i,?,0%,2%,-7%
O=C(Nc1ccccc1F)c1ccc(COc2ccc(Cl)cc2Cl)o1,i,i,15%,-4%,-4%,-10%
CC(C)(C)C1CCC(OCC(O)CN2CCN(c3ccccc3)CC2)CC1 (stereo unspecified),?,i,21µM*,-19%,?,2%
COc1cnc(-c2ccccn2)nc1NC(C)C,7.3µM*,?,23µM*,?,?,6.5µM*
CCOC(=O)c1c(SCC(=O)Nc2nccs2)nc(C)c(C)c1C,·,·,16µM*,8%,-2%,28%
COc1cc2nc(CN(C)Cc3ccc(SC)cc3)[nH]c(=O)c2cc1OC,?,i,13%,-8%,-15%,8%
O=C(O)CNC(=O)CCN1C(=O)c2ccccc2C1=O,i,i,1%,-4%[9.24 µM],0%,-10%
Cc1ccccc1N1C(=S)NC2c3ccccc3OC1(C)C2C(=O)N(C)C (stereo unspecified),i,i,-17%,2%,5%,-12%
CC(NCc1ccc(F)cc1)C(=O)Nc1cc(S(=O)(=O)N2CCCCC2)ccc1Cl (stereo unspecified),16µM*,?,?,0%,-14%,?
COc1ccc(CCN2C(=O)C=CC2=O)cc1OC,?,i,4.6µM*,?,6.5µM*,7.3µM*
CC(=O)NC(c1cccc([N+](=O)[O-])c1)c1ccc2cccnc2c1O (stereo unspecified),?,3.7µM*,15µM*,?,?,?
CC(NC(=O)c1cncc(Br)c1)c1ccc(S(N)(=O)=O)cc1 (stereo unspecified),i,i,8%,-2%,-6%,-6%

# Screening data: PubChem, National Center for Advancing Translational Sciences (NCATS)
